Compound activity (PubChem BioAssay)
Shown are actives, neighbours in structure and some others; about 3.9% of the full set was active somewhere.
SARS 3CLpro inh = SARS-CoV 3CLpro protease inhibition. P0C6X7. recombinant SARS-CoV 3CLpro, quenched FRET peptide cleavage. inhibition, % at 6 µM. 290,000 compounds, 0.14% hits; in the data active = inhibition above about 12%
GDH-TPI counter-1 = inhibits GDH-TPI coupling enzymes, artifact for Mtb FBA screen; GDH-TPI coupled enzyme counterscreen, NADH absorbance; inhibition, % at 4.8 µM; 360,000 compounds, 1.2% hits; AID 588335; in the data active = inhibition above about 30%;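 also: 0% = DMSO wells and 100% = wells lacking the enzyme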
PrPC TRFRET = cell surface PrPC inhibition, primary TR-FRET screen | P04156 | AID 720596 | inhibition, % at 13.8 µM | 370,000 compounds, 0.43% hits | TR-FRET read-out; in the data active = inhibition above about 24%; also: 0% = median of the test wells and 100% = reference compound wells
FBA Mtb inh = inhibits M. tuberculosis FBA enzyme. purified M. tuberculosis FBA, fluorescence read-out. inhibition, % at 1 µM. 360,000 compounds, 2.3% hits. AID 588726;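 also: 0% = vehicle and 100% = reference inhibitor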
Target sequence (P9WQA3 whole entry, looked up): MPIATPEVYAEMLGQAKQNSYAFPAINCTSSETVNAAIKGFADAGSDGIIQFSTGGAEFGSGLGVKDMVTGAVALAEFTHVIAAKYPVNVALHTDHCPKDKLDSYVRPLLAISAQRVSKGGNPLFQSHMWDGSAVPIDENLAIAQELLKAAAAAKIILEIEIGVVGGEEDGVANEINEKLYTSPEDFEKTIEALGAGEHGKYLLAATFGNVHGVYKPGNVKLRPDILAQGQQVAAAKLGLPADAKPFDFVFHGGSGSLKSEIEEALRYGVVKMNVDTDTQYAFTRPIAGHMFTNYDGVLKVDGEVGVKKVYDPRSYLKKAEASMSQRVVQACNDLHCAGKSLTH
BH1578 lux ind = induces V. cholerae light production without autoinducers | V. cholerae BH1578 lux reporter, luminescence, 6 h | activation, % at 18.7 µM | 350,000 compounds, 0.16% hits | AID 588436; in the data active = activation mostly above about 9.7%, no sharp cut-off
Mtb FBA confirm = Mtb FBA inhibition, confirmed | purified M. tuberculosis FBA, fluorescence read-out | inhibition, % at 1 µM | shares compounds with FBA Mtb inh | 5,600 compounds, 78% hits;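 also: 0% = vehicle wells and 100% = reference inhibitor wells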
GDH-TPI counter-2 = counter-screen for M. tuberculosis FBA inhibitors: GDH-TPI coupled enzyme inhibition; shares compounds with FBA Mtb inh; GDH-TPI coupled enzyme counterscreen, fluorescence; inhibition, % at 1 µM; 5,600 compounds, 81% hits; AID 652141; in the data active = inhibition above about 10%
GDH-TPI DR = counter-screen for M. tuberculosis FBA inhibitors: GDH-TPI dose response; shares compounds with FBA Mtb inh; GDH-TPI coupled enzyme assay, fluorescence, artifact counterscreen; IC50, µM; 170 compounds, 79% hits; AID 652145; call rule not given here
An asterisk follows results filed as active; i = inactive; x = no result shown; + = active, no number. Rule as the data show it, unless noted: active = inhibition above about 27%; inactive = the rest.

SMILES | SARS 3CLpro inh | GDH-TPI counter-1 | PrPC TRFRET | FBA Mtb inh | BH1578 lux ind | Mtb FBA confirm | GDH-TPI counter-2 | others
C=CCN(c1ccccc1)S(=O)(=O)c1cccc(C(=O)O)c1 | 1 | 4 | 1 | 54* | -13 | 199* | 189*
O=[N+]([O-])c1ccccc1Oc1ccc(S(=O)(=O)N2CCOCC2)cc1 | x | 13 | -18 | 4 | i | x | x
CCCC1S/C(=N/N=C/c2ccco2)NC1=O (centres undefined) | 2 | 28 | -3 | -1 | 0 | x | x
CCCCn1c(=O)[nH]c(=O)c2c(C(=O)OCC)cc(-c3cccs3)nc21 | 6 | 5 | -1 | 69* | 0 | 12 | 7 | GDH-TPI DR=1.3*
Cc1cc(=O)oc2cc(OCC(=O)NC3(C#N)CCCCC3)ccc12 | x | 12 | 0 | 77* | 1 | 58* | 58*
N#C/C(=C\c1c(Oc2ccccc2F)nc2ccccn2c1=O)C(=O)NC1CCS(=O)(=O)C1 (centres undefined) | 0 | 4 | -12 | 28* | 0 | 106* | 84*
Cc1ccc(-n2nc3ccc(N)cc3n2)cc1Cl | 4 | 6 | -8 | 28* | i | 59* | 47*
COC(=O)C[C@@H]1CC[C@@H]2[C@H](COc3ccc(NC(=O)Nc4c(C)noc4C)cc3C(=O)N2C)O1 | x | x | -5 | x | x | x | x
CCN1CCN(S(=O)(=O)c2ccc(Cl)c(C(=O)NC3CCCC3)c2)CC1 | x | 7 | 1 | 47* | i | + | +
Cc1ccc(Oc2ncc(CN3CCOCC3)s2)cc1 | 0 | -5 | 8 | 38* | -1 | 50* | 44*
C[C@H]1[C@H](N(C)C)CC[C@@]23CCCN2C(=O)CCC[C@@H]13 | x | x | 0 | x | x | x | x
Cc1cc2c(SCc3ccccc3Cl)nc(N)nc2nc1C | x | 6 | -5 | 86* | 1 | 19 | 1 | GDH-TPI DR=1.3*
COc1ccccc1N1CCN(S(=O)(=O)c2ccc3c(c2)n(C)c(=O)c(=O)n3C)CC1 | x | x | 6 | x | x | x | x
Fc1ccc(-n2c(-c3cccs3)nc3nc4ccccc4nc32)cc1 | 5 | 4 | 2 | 81* | 0 | 0 | -4
CCOC(=O)c1[nH]c2cc3c(cc2c1NC(=O)CN1CCc2ccccc2C1)OCO3 | 2 | 23 | -4 | 81* | -5 | 12 | 6 | GDH-TPI DR=1.3*
O=S(=O)(Nc1nc2ccccc2nc1NCc1ccco1)c1ccc(Cl)cc1 | 5 | 10 | 1 | 2 | x | x | x
COc1ccc2oc(C(=O)OCC(=O)NC(=O)NC(C)C)c(C)c2c1 | 2 | 11 | -2 | 35* | x | 45* | 35*
O=C(O)CCCCCNS(=O)(=O)c1ccc2c3c(cccc13)C(=O)N2 | 0 | 10 | -19 | 40* | 1 | 90* | 67*
O=C(NC1CC1)C1=C[C@@H](c2c[nH]c3ccccc23)C[C@@H](OCc2ccc(CO)cc2)O1 | x | 17 | -3 | 5 | i | x | x
COc1ccc(-c2c(C)nn3c(-c4ccccc4)cc(C)nc23)cc1 | 3 | 4 | 1 | 1 | 1 | x | x
COc1ccc(OC)c(-n2c(N)c(C(=O)NCC3CCCO3)c3nc4ccccc4nc32)c1 (centres undefined) | 2 | 3 | -2 | 5 | i | x | x
Cc1cc(=O)oc2cc(OCC(=O)OCC(=O)NC(C)C)ccc12 | 1 | 13 | -3 | 48* | i | 107* | 85*
CCCSc1nc(C)c2cc(C)cc(C)c2n1 | -1 | -6 | 0 | 6 | 3 | x | x
COC(=O)[C@]12C[C@H](CC(=O)NCc3ccc(C)o3)C(=O)N(Cc3ccccc3)C1=C[C@H](C(C)C)O[C@@H]2C1CC1 | x | x | 8 | x | x | x | x
Cc1c(CC(=O)NCCC(C)C)c(=O)oc2cc3c(cc12)CCC(C)(C)O3 | 4 | 6 | 10 | 42* | 1 | 90* | 71*
CCOc1ccccc1CN1CCNC(=O)C1CC(=O)NC1CCCCCCC1 (centres undefined) | 12 | 0 | 0 | 5 | 0 | x | x
Cc1cc(OCC(=O)NCCN2CCOCC2)cc(C)c1Br | 1 | 1 | 6 | 1 | -2 | x | x
